Among the test systems are BT-549 breast; SW-620 colon; MCF7 breast; HCT-116 colon; HCC-2998 colon; MDA-MB-435 melanoma; KM12 colon.
What all share (assay): NCI-60 one-dose screen, 48 h (100 = growth as untreated, 0 = no growth, -100 = all killed)
Common to all, as to settings: 10 µM unless noted

This is part of a sample that, as a whole, favours compounds with a hit. Of some 83,000 tested, about 20% had one in any assay.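 Testing used 96-well plates and a 48-hour single-concentration exposure. Example: -40 means 40% of the starting cells died.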 Unmarked numbers belong to inactive results. Active and inactive are the calls of the source. How the source made its calls: active means growth percent below 10; inactive means the rest.

As to `C=C1C(=O)O[C@H]2[C@H]1CC/C(COC(=O)c1cc3ccccc3o1)=C\CC[C@@]1(C)O[C@@H]21`, the growth in the assay with BT-549 breast was -32.5% (active); in the assay on SW-620 colon, -58.2% (active); with MCF7 breast, -31.8% (active); with HCT-116 colon, -84.1% (active); in the assay on HCC-2998 colon, 61.6%.

Regarding `COc1ccc2nc(-c3ccc(Cl)cc3)cc(-c3nnc(SC/C(=N/O)c4ccccc4)o3)c2c1`, the growth in the assay on BT-549 breast was 46.8%; in the assay with MDA-MB-435 melanoma, 47%; in the assay on MCF7 breast it was 19.9%; with HCT-116 colon it was 3.9% (active); with HCC-2998 colon, 84%; in the assay with KM12 colon, 58.1%.

Consider `CC(=O)OCC1SC(OC(C)=O)C(NC(=O)/C=C/CCl)C(OC(C)=O)C1OC(C)=O` (centres undefined), for which the growth in the assay with BT-549 breast is 105%; with MDA-MB-435 melanoma, 101%; in the assay with MCF7 breast, 85.8%; in the assay with HCT-116 colon, 101%; with HCC-2998 colon, 104%; with KM12 colon, 102%.

For the compound `Cc1nn(-c2ccc(-c3ccc(OC(F)(F)F)cc3)cc2)c2nc(-c3ccccc3)nc(N)c12`, the growth in the assay with BT-549 breast is 98.1%; in the assay with MDA-MB-435 melanoma it was 102%; in the assay with MCF7 breast, 94.3%; in the assay with HCT-116 colon, 96.7%; in the assay with HCC-2998 colon, 96.8%; in the assay on KM12 colon it was 100%.

Consider `NCCCn1c2c(c3cc(-c4ccn[nH]4)ccc3c1=O)C(=O)c1ccccc1-2`, for which the growth in the assay on BT-549 breast is 77.3%; in the assay with MDA-MB-435 melanoma, 63%; in the assay with HCT-116 colon, 19.1%; in the assay on HCC-2998 colon, 60.6%; in the assay with KM12 colon, 38.7%.

As for `CC(=O)Oc1c2c(nc3c1c1ccccc1n3Cc1ccccc1)-c1ccccc1C2`, the growth in the assay with BT-549 breast was 104%; with MDA-MB-435 melanoma, 98.2%; in the assay on MCF7 breast, 51.1%; in the assay on HCT-116 colon, 73.5%; with HCC-2998 colon, 87.9%; with KM12 colon it was 88.7%.

As to `C[C@H]1[C@H](C)CC[C@]2(C(=O)OCCOCCOCC[P+](c3ccccc3)(c3ccccc3)c3ccccc3)CC[C@]3(C)C(=CC[C@@H]4[C@@]5(C)CC[C@H](OC(=O)C(Cl)Cl)C(C)(C)[C@@H]5CC[C@]43C)[C@H]12`, the growth was -66.3% (active) in the assay with BT-549 breast, -24.1% (active) with MDA-MB-435 melanoma, -36.3% (active) with HCT-116 colon and 19.1% in the assay with HCC-2998 colon.

For `C=C(C)[C@@H]1CC[C@]2(C(N)=O)CC[C@]3(C)[C@H](CC[C@@H]4[C@@]5(C)CCCNC(C)(C)[C@@H]5CC[C@]43C)[C@@H]12`, the growth in the assay on BT-549 breast is 85.2%; in the assay with MDA-MB-435 melanoma, 78.7%; in the assay with MCF7 breast, 45.3%; with HCT-116 colon, 55.8%; in the assay with HCC-2998 colon it was 98.2%; in the assay with KM12 colon, 79.8%.

`CCCCC(=O)Nc1c(C(=O)Nc2ccccc2)sc2nc3c(cc12)C(OC(=O)CCCC)CCC3` (centres undefined): the growth is 85.4% in the assay on BT-549 breast; 108% with MDA-MB-435 melanoma; 82.9% in the assay on MCF7 breast; 101% in the assay on HCT-116 colon; 101% in the assay with HCC-2998 colon; 99.9% in the assay with KM12 colon.

Regarding `COc1ccc(/C=C/C(=O)/C=C(/C=C/c2ccc(OC)c(OC)c2)OB(F)F)cc1OC`, the growth with BT-549 breast is 44.3%; in the assay with MDA-MB-435 melanoma, 8.23% (active); with MCF7 breast, 20.1%; with HCT-116 colon, -45.6% (active); in the assay on HCC-2998 colon it was 102%; in the assay with KM12 colon, 36.1%.

With `O=C1C(=O)c2c(nc3ccc(C(F)(F)F)cn23)-c2ccccc21`, the growth with BT-549 breast is -85.2% (active); in the assay with MDA-MB-435 melanoma, -84.4% (active); in the assay on MCF7 breast, -55.5% (active); in the assay on HCT-116 colon, -74.9% (active); in the assay on HCC-2998 colon it was -90.4% (active).

Take `C=C1C(=O)O[C@H]2[C@H]1CC/C(COC(=O)CCCCCCC(=O)OC/C1=C/CC[C@@]3(C)O[C@H]3[C@H]3OC(=O)C(=C)[C@@H]3CC1)=C\CC[C@@]1(C)O[C@@H]21`: the growth with BT-549 breast is 49.4%; with MDA-MB-435 melanoma, 40.4%; with MCF7 breast, 14.8%; in the assay on HCT-116 colon it was -40.6% (active); with HCC-2998 colon it was 89.3%; with KM12 colon, 61.5%.

Consider `COC1=CC2C=C(C3N(c4ccccc4)NC(=O)[C@@H]4CCCN34)C(=O)NC2C=C1` (some centres undefined), for which the growth with BT-549 breast is 97.4%; in the assay with MDA-MB-435 melanoma, 97%; in the assay on MCF7 breast it was 94.1%; in the assay on HCT-116 colon, 93.8%; in the assay with HCC-2998 colon, 94.8%; with KM12 colon it was 100%.

Regarding `COc1c(O)cc2oc3cc(O[C@@H]4OC(C)[C@@H](O)[C@H](O)C4O)c(CC=C(C)C)c(O)c3c(=O)c2c1CC=C(C)C` (some centres undefined), the growth was 99.3% in the assay with BT-549 breast; 97.9% in the assay with MDA-MB-435 melanoma; 76% in the assay on MCF7 breast; 94.1% in the assay with HCT-116 colon; 94.8% in the assay on HCC-2998 colon; 87.8% with KM12 colon.

With `CCOC(=O)c1c(C(F)(F)F)n([O-])c2ccc(Cl)cc2[n+]1=O`, the growth was -59.6% (active) in the assay with BT-549 breast; -70.1% (active) in the assay with MDA-MB-435 melanoma; -57.6% (active) in the assay on MCF7 breast; -62.8% (active) in the assay with HCT-116 colon; -90.8% (active) in the assay on HCC-2998 colon; -78.5% (active) in the assay on KM12 colon.

In the case of `C=C1C(=O)O[C@H]2[C@H]1CC/C(COC(=O)n1ccnc1)=C\CC[C@@]1(C)O[C@@H]21`, the growth was 94.8% in the assay with BT-549 breast; 99.6% in the assay with MDA-MB-435 melanoma; 76.8% in the assay on MCF7 breast; 81.6% in the assay with HCT-116 colon; 104% with HCC-2998 colon; 105% with KM12 colon.

On to `COc1ccc(-c2cc(-c3nnc(SCC(=O)Nc4ccc(C(C)=O)cc4)o3)c3ccccc3n2)cc1`, for which the growth in the assay with BT-549 breast is 14.8%; in the assay with MDA-MB-435 melanoma, 11.5%; in the assay on MCF7 breast it was -15.7% (active); with HCT-116 colon, -26.9% (active); in the assay with HCC-2998 colon, 96.5%; with KM12 colon, 39.2%.

As for `COc1cc(C2=NN(C=O)C(c3cccc(Nc4ccnc5cc(C(F)(F)F)ccc45)c3)C2)cc(OC)c1OC` (centres undefined), the growth in the assay on BT-549 breast was 56.1%; with MDA-MB-435 melanoma, 43.5%; in the assay with MCF7 breast, 38.4%; in the assay with HCT-116 colon, 58.4%; in the assay on HCC-2998 colon, 70.1%; with KM12 colon, 59.7%.

Turning to `CC1CCCN(CCCCCOc2ccc3oc4ccc(Cl)cc4c(=O)c3c2)C1` (centres undefined), the growth is 80.3% in the assay on BT-549 breast; 25.1% in the assay with MDA-MB-435 melanoma; 60.8% in the assay with MCF7 breast; 32.2% in the assay on HCT-116 colon; 78.3% with HCC-2998 colon; 59.4% with KM12 colon.

The values are drawn from PubChem BioAssay (NCI).
